# Marburg entry inh = blocks Marburg virus binding to or entry into cells; 1.8% of 300,000 active; Marburg virus pseudotyped entry inhibition, cell reporter; Potency, µM (series often up to 37.8 µM), without a hit: at the top dose activity change, negative = inhibition, most hits filed as inhibitors; calls by dose curve; tested in HEK293 cells; also: potency is read from the fitted curve at half-maximal effect
# Pf growth 48h = P. falciparum growth inhibition at 48 hours (one generation); P. falciparum luciferase growth in erythrocytes, 48 h; Potency, µM (top dose mostly 28.7 µM), inactives show at the top dose activity change, negative = inhibition, hits mostly inhibitors; 5.9% of 310,000 active; also: potency is read from the fitted curve at half-maximal effect
#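 Compounds are pin-transferred into medium, infected erythrocytes (2% hematocrit, 0.1% parasitemia final) are added, and plates sit one parasite generation at 37 C in 5% CO2. Detection reagent is then added and luminescence measured.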
# Lassa entry inh = inhibitors of Lassa virus binding or cell entry. Lassa virus pseudotype entry inhibition, cell reporter. Potency, µM (titrated, usually from 37.9 µM), inactives show at the top dose activity change, negative = inhibition, usual class: inhibitors. 1.2% of 300,000 active; calls by dose curve; tested in HEK293 cells; also: potency is read from the fitted curve at half-maximal effect; nearly all actives have a fitted effect of over 50% in size
# HCMV inh = inhibitors of human cytomegalovirus. HFF cells, HCMV-luciferase reporter, 72 h; active compounds read low. activity change, negative = inhibition, % at 57.5 µM. 4.5% of 410,000 active. AID 1259415; in the data active = activity change below about -60%; inconclusive = no clear call, values can overlap the other calls; inactive = above about -39%
#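 Steps: HFFs plated, 16 h 37C; compounds added; HCMV-luciferase added to MOI 1 PFU/cell; 72 h 37C; OneGlo reagent, 5 min room temperature; luminescence read, normalized to controls.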
# Pf growth 96h = inhibits malaria parasite growth, 96 h; P. falciparum luciferase reporter growth, 96 h; 6.9% of 320,000 active; Potency, µM (doses to about 28.7 µM), inactives show at the top dose activity change, negative = inhibition, actives largely listed as inhibitors; also: potency is read from the fitted curve at half-maximal effect
#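 Parasite growth measured via integrated firefly luciferase reporter in P. falciparum. Infected erythrocytes at 2% hematocrit, 0.05% parasitemia final were treated 96 hours at 37 C under 5% CO2, and luminescence was read.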
# HCV inhibitor = HCV inhibition; Huh7.5.1 HCVcc-Cre infection, luciferase reporter, 44 h; 3.4% of 340,000 active; Potency, µM (series often up to 41.8 µM), for inactives: at the highest dose activity change, negative = inhibition, actives largely listed as inhibitors; also: potency is read from the fitted curve at half-maximal effect
#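 Infectious HCV cell culture screen: compound-treated cells (1,000/well, pre-plated 4 h) are infected with HCVcc-Cre at roughly 0.5 moi and grown 44 h. Infection is quantified by luciferase signal after 15 min substrate incubation at room temperature.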
# * marks the source's active call; other numbers are inactive results; ? = inconclusive; nt = not tested or not shown; [ ] = dose if it differs, or a comment. Shown are actives, neighbours in structure and some others; about 14% of the full set was active somewhere. Unless noted, calls follow the shape of the dose curve; as a rule, active = well fitted inhibition curve with a large enough effect; inconclusive = small, poorly fitted or top-dose-only effect, or another doubt; inactive = no such curve, though single readings can be large or run the other way. % is scaled to controls: 0 for no effect and ±100 for the full control effect.
SMILES,Marburg entry inh,Pf growth 48h,Lassa entry inh,HCMV inh,Pf growth 96h,HCV inhibitor
COc1ccc(-c2csc(-c3cccnc3)n2)cc1C,-14%,-26%,5%,-103*,?,?
C=C(CCN1C=C(C(=O)OCC)C(c2ccccc2)NC1=O)c1ccccc1 (stereo unspecified),10%[14.2 µM],nt,nt,nt,nt,nt
CCOc1ccc(C2C(C(=O)Nc3ccccc3)=C(C)Nc3nc(-c4ccccc4Cl)nn32)cc1OC (stereo unspecified),-18%[46.1 µM],nt,?,7,nt,nt
O=C(NC1CCCCC1)N1CC(=O)N2[C@H](CO)[C@H](c3ccc(Br)cc3)[C@@H]2C1,nt,nt,nt,-18,nt,nt
Cc1ccc(/C(O)=C2/C(=O)C(=O)N(CCCn3ccnc3)C2c2ccccn2)cc1 (stereo unspecified),nt,4%,nt,nt,?,nt
CCN(c1ccc(C)cc1C)S(=O)(=O)c1nnc(NC(=O)C(C)C)s1,nt,13µM*,nt,-73*,-6%,-8%
Cc1nc2ccccc2n1CC(=O)NC1CCCC1,-8%[46.1 µM],19%,-2%,-4,-9%,?
CNC(=O)c1c(NC(=O)c2ccc(S(=O)(=O)N(C)c3ccccc3)cc2)sc2c1CCN(C(C)C)C2,nt,0.59µM*,nt,0,?,11µM*
CN1CCN(S(=O)(=O)c2cccc(C(=O)N(C)CC(=O)Nc3ccc(Cl)c(Cl)c3)c2)CC1,nt,nt,nt,-23,nt,-14%
COc1cccc(NC(=O)COc2coc(CN3CCN(c4ccccc4)CC3)cc2=O)c1,1%,13%,-1%,-29,?,?
CN(C)[C@@H]1CC[C@@]23CCCN2C(=O)CCC[C@H]3[C@H]1Cc1ccccc1,nt,nt,nt,2,nt,nt
COC(=O)CSc1ccnc2cc(Cl)ccc12,4%[46.1 µM],35%,-10%,19,7%,3%
O=C(CSc1ccc2nnc(-c3ccc(F)cc3)n2n1)N1CCCc2ccccc21,?,?,?,-77*,0%,?
Cc1ccc(NC(=O)c2cc(C(C)(C)C)nn2Cc2ccccc2)cc1,?,8.3µM*,2.8µM*,?,9.3µM*,?
CN1C(=O)C(C(Nc2ccccc2)c2ccc(F)cc2)c2ccccc21 (stereo unspecified),nt,nt,nt,7,nt,nt
CCCCn1c(N)c(NCC(C)C)c(=O)[nH]c1=O,0%,15%,16%,-91*,12%,6%
Cc1cc(=O)c(C(=O)Nc2cccc(C(=O)NC3CC3)c2)nn1-c1ccccc1Cl,nt,?,nt,5,7.4µM*,?
Cc1ccc(S(=O)(=O)N2CCC(C(=O)Nc3ccc(N4CCOCC4)cc3)CC2)cc1C,18%,4.1µM*,3%,-13,?,-6%
CCOC(=O)[C@]12Cc3cc(C)ccc3[C@H]1N(C)C(=O)c1cc(OC)ccc12,nt,nt,nt,-109*,nt,nt
Cc1cc(-n2c(C)cc(C(=O)CSc3nnc4sc5ccccc5n34)c2C)no1,-8%,-10%,3%,-2,33%,-13%
CCN(CC)c1ccc(N=Cc2c(C)[nH]c3ccccc23)cc1,?,1.9µM*,-21%,-17,4.7µM*,?
COC(=O)[C@@H]1[C@@H](CO)[C@@H]2Cn3c(cccc3=O)[C@H]1N2S(=O)(=O)c1cccc(C)c1,nt,nt,nt,21,nt,nt
FC(F)(F)c1cccc(CN2CCC(c3cc(-c4cccs4)n[nH]3)CC2)c1,?,-21%,?,-79*,-19%,?
Cc1ccc(S(=O)(=O)Nc2cc(C(=O)NCCN(C)C)ccc2N2CCCC2)cc1,nt,-3%,nt,-22,8.3µM*,10%
COc1ccc(Cl)cc1S(=O)(=O)N1CCCC(C(=O)NCc2ccncc2)C1 (stereo unspecified),-16%,29%,-2%,41,-10%,3%
SMILES,Marburg entry inh,Pf growth 48h,Lassa entry inh,HCMV inh,Pf growth 96h,HCV inhibitor
Cc1cccc(C(=O)Nc2sc(C)c(-c3ccccc3)c2C#N)c1,?,132%,?,13,114%,?
O=C(Nc1ccc2c(c1)OCO2)C1CCN(S(=O)(=O)c2ccc3c(c2)OCCO3)CC1,2%,?,-13%,?,30%,-23%
COc1cc(C2c3c(n[nH]c3C)C(=O)N2c2ccc(C)cc2)ccc1O (stereo unspecified),-3%,35%,-18%,?,32%,11%
COc1cc2c(cc1OC)C(COc1cc(C)cc(C)c1)N(C(=O)c1ccc(S(=O)(=O)N3CCCC3)cc1)CC2 (stereo unspecified),nt,nt,?,-21,nt,nt
Cc1cccc(C)c1NC(=O)Nc1nnc([C@H]2C[C@H](O)[C@@H](CO)O2)s1,nt,nt,nt,7,nt,nt
O=C(Nc1ccccc1N1CCOCC1)c1ccc(Cl)c(S(=O)(=O)N2CCCC2)c1,nt,?,nt,-9,?,?
O=C(Cc1ccc(NC(=O)C2CCCN(C(=O)C3CCC3)C2)cc1)Nc1cccc(C(=O)N2CCCC2)c1 (stereo unspecified),nt,nt,nt,10,nt,?
CCOc1cc(N2CCOCC2)c(OCC)cc1NC(=O)Cc1ccccc1,17%[46.1 µM],?,-18%[46.1 µM],-20,?,1%
COc1ccc(N2CCN(Cc3nc(N)nc(Nc4ccccc4OC)n3)CC2)cc1,18µM*,-29%,?,-2,?,-7%
COCCCNC(=O)c1oc2c(c1C)-c1nn(Cc3cccc(Cl)c3)cc1CC2,nt,nt,-6%[46.1 µM],-3,nt,nt
Cc1ccc(C(=O)Nc2nc(C(N)Cc3ccc(C(F)(F)F)cc3)cs2)cc1 (stereo unspecified),nt,nt,nt,-23,nt,nt
Nc1c2c(nc3ccccc13)CCCC2O (stereo unspecified),?,-5%,19%,-34,11µM*,-5%
CCCc1nc2c3ccccc3ccn2c1Cc1ccccc1,nt,nt,nt,77,nt,nt
COC(=O)c1cc(C(=O)Nc2ccc(S(=O)(=O)NC(C)(C)C)cc2)cc([N+](=O)[O-])c1,18%,?,?,105,2.6µM*,-9%
Cc1cc(C(=O)CSc2ncnc3ccccc23)c(C)n1C1CC1,10%,?,-1%,-10,?,10µM*
O=S(=O)(Nc1ccc2c(c1)nc1n2CCN(Cc2ccccc2)C1)c1ccc(F)cc1,1%,12µM*,-1%,-21,-16%,?
COc1ccc(NC(=O)C2Cc3c(-c4ccco4)ccnc3O2)cc1OC (stereo unspecified),nt,nt,nt,-73*,nt,nt
CNC(=O)COC(=O)/C=C/c1cn(-c2ccccc2)nc1-c1ccc(C)o1,6%[46.1 µM],12µM*,11%,-36,7.4µM*,12%
CCc1ccc(NC(=O)CSC2=Nc3ccccc3C3=NC(CC(=O)NCc4cccs4)C(=O)N23)cc1 (stereo unspecified),nt,nt,-5%[46.1 µM],-4,nt,nt
O=C(c1ccc2c3c(cccc13)CC2)C1CCCN(CC2CC2)C1 (stereo unspecified),?,?,-24%,?,?,?
Cn1nccc1C(=O)N1CCCC(C(=O)c2ccc(C(F)(F)F)cc2)C1 (stereo unspecified),-14%[46.1 µM],28%,-20%[46.1 µM],-24,15µM*,?

# Screening data deposited in PubChem by National Center for Advancing Translational Sciences (NCATS).
